# Shown are actives, neighbours in structure and some others; about 3.5% of the full set was active somewhere.
# TEAD-YAP inh – TEAD-YAP interaction inhibition | inhibition, % at 9.12 µM | 640,000 compounds, 1.4% hits | HEK-TIYL cells, TEAD-Gal4/YAP UAS-luciferase luminescence | AID 1259422; in the data active means inhibition above about 32%;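 further: 0% = median of test compound wells and 100% = reference inhibitor wells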
# GPR151 ag – activates the human receptor GPR151; Q8TDV0; PathHunter beta-arrestin GPR151 cells, luminescence; activation, % at 11.2 µM; 650,000 compounds, 1% hits; AID 1508602; in the data active means activation above about 4.9%;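 further: 0% = median of compound wells and 100% = cells with positive control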
# FBW7 activator – human FBW7 E3 ligase activation, primary screen. Q969H0. AlphaScreen FBW7–phospho-cyclin E peptide binding, activator screen. normalized activity (activation), % at 26.1 µM. 650,000 compounds, 0.13% hits. AID 1259310; in the data active means normalized activity above about 1.9%;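 further: purified mutant Fbw7 with reduced substrate affinity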
# MITF inh – human MITF inhibition, primary screen; O75030; AlphaScreen MITF homodimerization, bead proximity signal; inhibition, % at 2.6 µM; 650,000 compounds, 0.91% hits; AID 1259374; in the data active means inhibition above about 50%;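 further: 0% = vehicle wells with protein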
# GPR151 confirm – confirmation of human GPR151 activators. shares compounds with GPR151 ag. GPR151 PathHunter beta-arrestin cells, luminescence, 90 min; % of EA-reagent control over plate median. activation, % at 11.2 µM. 6,700 tested, under 10 active;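 active means mean percent activation across replicates above the confirmation screen cutoff of 4.91%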
# GPR119 counter – GPR119 activation, counter-screen for GPR151 activators. GPR119 PathHunter beta-arrestin cells, luminescence, 90 min; 0 = compound-well median, 100 = enzyme-acceptor control. AID 1508611. 6,700 compounds, 0.3% hits. shares compounds with GPR151 ag. activation, % at 11.2 µM;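 active means mean percent activation in the counterscreen above 29.09%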;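 further: counterscreen on off-target GPR119 to flag nonselective hits from the GPR151 activator screen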
# Target sequence (Q8TDV5 whole entry, looked up): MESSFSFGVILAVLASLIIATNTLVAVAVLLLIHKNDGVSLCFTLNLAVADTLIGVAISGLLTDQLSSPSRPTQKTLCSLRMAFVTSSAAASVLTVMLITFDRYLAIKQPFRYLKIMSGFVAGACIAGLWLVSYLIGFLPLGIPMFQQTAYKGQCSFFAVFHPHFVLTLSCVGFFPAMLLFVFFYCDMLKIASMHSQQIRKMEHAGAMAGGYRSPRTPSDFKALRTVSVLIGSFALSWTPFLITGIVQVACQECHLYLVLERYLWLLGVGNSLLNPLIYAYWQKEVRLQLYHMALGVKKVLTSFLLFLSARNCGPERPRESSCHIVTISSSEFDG
# Active calls of the source: *; / = not tested or not shown.
SMILES,TEAD-YAP inh,GPR151 ag,FBW7 activator,MITF inh,GPR151 confirm,GPR119 counter
COc1cc([N+](=O)[O-])cc2c1NC(c1cccnc1)C1CC=CC21 (stereo not drawn),0.3,5.2*,-0.4,6.7,-0.4,-7.2
c1cc(-c2ccc3cnc(Nc4ccc(-n5cnc(N6CCOCC6)n5)cc4)nc3c2)cs1,-6.2,-0.1,0.0,21.8,/,/
COc1ccc(Cl)cc1NC(=O)c1cc(S(=O)(=O)NC2CCCC(C)C2C)ccc1F (stereo not drawn),2.8,-1.8,0.7,-12.1,/,/
COc1ccc(-c2csc(NC(=O)c3ccc(C)o3)n2)cc1,0.1,9.6*,0.0,10.2,-0.1,11.8
CCOc1ccc(NC(=O)CSc2nc(NCCc3ccccc3)c3ccccc3n2)cc1,2.6,6.0*,0.1,4.3,-0.3,6.6
C=CCN1CCN(C(CCC)c2nnnn2CCC(C)C)CC1 (stereo not drawn),-3.5,1.9,0.0,13.2,/,/
COc1ccc(CN2CCC(n3nccc3NC(=O)Nc3ccccc3Cl)CC2)cc1,28.8,0.0,0.1,4.7,/,/
COC(=O)Cc1ccc(N(Cc2ccccc2F)S(=O)(=O)c2ccccc2)cc1,7.2,-1.7,0.7,5.4,/,/
CC(=O)c1ccc(-c2cc(F)cc3c2OC(CNC(=O)CN(C)C)C3)s1 (stereo not drawn),3.9,5.6*,-0.1,2.2,-0.5,2.5
Cc1ccc(-n2c(=S)sc3c(=O)n(-c4ccccc4F)c(SCN4C(=O)c5ccccc5C4=O)nc32)cc1C,-8.4,-1.3,-0.1,-16.1,/,/
O=C1N[C@@H](Cc2cnc[nH]2)C(=O)N2CCN(C(=O)c3ccc(F)cc3)C[C@H]12,-2.7,6.0*,-0.2,-20.4,0.9,12.3
COc1cccc(CNC(=O)C2CCCc3sc(NC(=O)c4ccccc4)nc32)c1 (stereo not drawn),-4.3,5.2*,0.1,8.5,-0.2,4.7
CN(CCc1ccccn1)C(=O)c1ccc2c(c1)NC(=O)c1ccccc1N2,-5.2,1.3,0.3,13.0,/,/
O=C(Cn1c(=O)oc2ccccc21)NCc1cccc(F)c1,-2.5,9.5*,0.0,11.2,1.0,10.0
COc1ccc(Br)c(C(=O)N/C(=C\c2cccc([N+](=O)[O-])c2)C(=O)Nc2ccc(C)cc2)c1,0.4,-1.0,0.3,7.5,/,/
O=C(NCc1n[nH]c(=S)n1-c1ccccc1Cl)c1ccccc1F,3.6,6.7*,-0.1,2.0,1.6,2.6
Fc1ccccc1CN1CCN(C2CCCC2)CC1,-1.4,-2.2,0.1,28.9,/,/
CC(C)N(CCNc1ncnc2nc(Nc3nccc4ccccc34)[nH]c12)C(C)C,-2.6,6.1*,-0.1,9.5,-0.1,-4.6
C[C@H]1NC(=O)[C@@H]2C[C@H](NCc3cccc4cccnc34)CN2C1=O,3.7,8.6*,-0.1,11.8,0.2,10.7
CCOC(=O)c1cnc2ccc(OCC)cc2c1NC(C)C,16.1,0.3,1.0,1.0,/,/
CCOC(=O)c1c(NC(=O)COc2ccc(Cl)cc2C)sc(C(N)=O)c1C,-8.3,-0.1,0.0,23.9,/,/
O=C1N=C(N2CCCCC2)S/C1=C\c1cccnc1,-1.5,0.2,0.4,3.2,/,/
Cc1[nH]n(-c2ccccc2)c(=S)c1/C=N/c1ccccn1,6.4,5.9*,-0.1,-7.6,0.4,4.9
CCc1noc(C)c1C(=O)OCC(=O)Nc1cc(C)on1,5.0,5.3*,0.1,15.7,1.5,1.9
CC(C)C1N=C2c3ccccc3N=C(SCC(=O)NCCc3ccccc3)N2C1=O (stereo not drawn),-5.6,5.8*,0.0,-0.7,-0.1,4.1
SMILES,TEAD-YAP inh,GPR151 ag,FBW7 activator,MITF inh,GPR151 confirm,GPR119 counter
O=S(=O)(NCCSc1nnnn1-c1ccccc1)c1ccccc1,-2.7,8.7*,-0.2,-1.1,0.2,13.4
CCOC(=O)COc1cc(C)cc2oc(=O)cc(-c3ccccc3)c12,6.6,5.2*,0.0,15.2,-1.0,-12.8
Cc1cc(C)n2nc(CC(=O)NC3CCCCC3)nc2n1,4.7,0.0,0.0,-8.2,/,/
O=C(O)c1ccc(F)c(S(=O)(=O)NCc2ccc(Cl)c(Cl)c2)c1,2.6,0.8,0.2,22.6,/,/
COc1cc(/C=C2/NC(=O)N(Cc3ccccc3F)C2=O)cc(Cl)c1OC,-2.6,0.6,0.1,7.7,/,/
COc1ccc(CCNC(=O)N2CCN(Cc3nc4ccccc4[nH]3)CC2)cc1,7.9,-0.7,-0.9,8.9,/,/
O=C(N/N=C/c1ccccc1O)c1cccc(Br)c1,-13.0,-0.3,0.0,9.2,/,/
COc1ccc2c(c1)c(=O)oc1cc(OCC(=O)O)ccc12,1.9,0.5,0.0,3.8,/,/
CCOC(=O)C1=C(C)NC2=C(C(=O)CC(c3ccc(OC)cc3)C2)C1c1ccccc1OC(C)C (stereo not drawn),-5.3,1.3,0.1,17.2,/,/
CC(=O)NS(=O)(=O)c1ccc(NC(=O)Nc2ccc(Cl)cc2)cc1,1.7,7.4*,0.0,0.3,-0.7,-3.3
OC[C@H]1O[C@@H](Oc2cc(O)cc(/C=C/c3ccc(O)cc3)c2)[C@H](O)[C@@H](O)[C@@H]1O,11.5,2.1,-0.1,4.6,/,/
CCN(CC)C(=O)Cn1c(=O)n(-c2ccc(C)cc2)c(=O)c2oc3ccccc3c21,12.4,5.2*,-0.1,16.4,-0.5,-3.0
Cc1nc(NS(C)(=O)=O)sc1C(=O)O,8.3,5.0*,0.0,10.9,0.3,4.8
COc1ccc(CN2CCN(Cc3ccc4c(c3)OCO4)CC2)cc1C,3.2,0.8,0.0,37.7,/,/
C=CCS/C(=C(/C#N)C(N)=O)c1cc2c([nH]1)CCCC2,-1.6,8.6*,-0.2,6.1,0.1,5.3
CCOc1ccc2cc(S(=O)(=O)NCc3ccccc3)ccc2c1,8.3,5.2*,-0.1,6.7,0.3,6.1
O=C(COc1ccc(Cl)cc1)NCC(c1ccco1)N1CCOCC1 (stereo not drawn),12.7,6.2*,-0.4,-0.4,1.8,3.4
COc1ccc(NC(=O)CN2C(=O)CC(c3ccccc3)Sc3ccccc32)cc1OC (stereo not drawn),1.2,7.4*,0.8,-4.4,0.6,-2.7
OC(CNC1CCCC1)COc1ccc2c(c1)CCC2 (stereo not drawn),8.6,12.0*,-0.2,-7.7,-1.4,-10.5
Cc1ccc(C(=O)Nc2ccccc2NC(=O)c2ccc(C)o2)o1,5.2,0.0,-0.2,-2.0,/,/
Cc1c(-c2ccccc2)c(=O)oc2cc(OCC#N)ccc12,11.0,6.5*,0.1,-2.9,-0.1,8.4
N#C/C(=C\c1ccc(O)c(O)c1)C(=O)Nc1ccccc1,-6.7,-3.2,-0.3,-11.2,/,/
C#CCSc1nsc(NC(=O)Nc2cccc(F)c2)n1,35.5*,7.1*,0.1,0.7,0.7,-0.9
Fc1ccccc1/C=N\Nc1nc2ccccc2o1,-48.0,11.0*,0.7,21.5,-1.3,-12.1
CCOc1cc(C=O)cc(I)c1OC(=O)c1ccccc1[N+](=O)[O-],3.4,-0.8,0.6,12.9,/,/
Cc1cccc2sc(NNC(=O)c3ccccc3F)nc12,1.2,-0.3,-0.2,-0.5,/,/

# High-throughput results (PubChem)
